DAX1 StAR inh: DAX1 (NR0B1) inhibitors on StAR promoter, primary screen, cell-based, luminescence, SF-1 (NR5A1), full-length DAX-1; HEK293T StAR-luciferase reporter, SF-1/DAX-1 repression relief; inhibition, % at 6.8 µM; hit rate 1.1% among 370,000;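 active = inhibition above the mean over all tested compounds plus 3 SD, cut at about 3.6% in these data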;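 also: 0% = DAX-1 cells with DMSO and 100% = cells lacking DAX-1 with DMSO; higher inhibition means more luminescence from relief of DAX-1 repression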
hcDAF12 agonist: H. contortus DAF-12 nuclear receptor activators, primary screen, cell-based, luminescence, HEK293, lit1-tk-luc reporter; HEK293 hcDAF-12 lit1-tk-luc reporter; 0% DMSO, 100% Δ7-dafachronic acid; activation, % at 6.8 µM; hit rate 1.4% among 370,000;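 active = activation above the mean of all tested compounds plus 3 SD, cut at about 5.5% in these data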;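 also: 100% = response to 3 µM Δ7-dafachronic acid high control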
Wnt bcat act: Wnt/beta-catenin pathway activators, primary screen, cell-based, plate reader, single point. Wnt/beta-catenin reporter cell assay, activator. activation, % at 9.35 µM. hit rate 1.2% among 300,000. AID 743398, 2014; in the data active = activation above about 30%, passing the limit was not always enough;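 also: 0% = neutral control wells and 100% = positive control wells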
esBAF inh: Bmi1 luciferase reporter increase in mESCs, primary screen, esBAF inhibitor project, mouse ES cells, Bmi1 luciferase knock-in, single point. 24 h; 100% = twice the neutral-well signal. hit rate 2% among 350,000. reporter increase, % at 12.5 µM; in the data active = activation above about 40%;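 also: 0% = median of the plate's neutral control wells and 100% = double that signal; a rise in the Bmi1 reporter signal indicates esBAF inhibition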
ssDAF-12 act: S. stercoralis DAF-12 nuclear receptor activators, primary screen, cell-based, luminescence, HEK293, GRIP1 co-expression, lit1-tk-luc; activation, % at 6.8 µM; HEK293 ssDAF-12/GRIP1 lit1-tk-luc reporter; % of 3 µM dafachronic acid response; hit rate 1% among 370,000; AID 652126, 2013;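 active = activation above the mean over all tested compounds plus 3 SD, cut at about 0.9% in these data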;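 also: 0% = DMSO-only wells and 100% = 3 µM delta7-dafachronic acid wells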
hgDAF-12 ag: H. glycines DAF-12 receptor agonists, primary screen, cell-based, luminescence, HEK293, GAL4 fusion, UAS-luciferase | Nuclear hormone receptor DAF-12 (Heterodera glycines), GAL4 fusion | HEK293 GAL4-hgDAF12 UAS-luciferase reporter, agonist luminescence; normalized to butyrate control | activation, % at 6.8 µM | hit rate 1.8% among 370,000;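 active = activation above a cutoff set at the mean of all screened compounds plus 3 SD, cut at about 10% in these data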;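 also: 0% = DMSO wells and 100% = sodium butyrate wells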
The depositor's hits bear a star; / = not tested or not shown. Sampled rows, rich in hits. Any-hit rate of the full collection: about 4.2%.

SMILES	DAX1 StAR inh	hcDAF12 agonist	Wnt bcat act	esBAF inh	ssDAF-12 act	hgDAF-12 ag
O=C(COc1ccccc1F)Nc1ccc2c(c1)OCCO2	1	0	19	-20	0	6
CO[C@H]1CN(C)C(=O)c2ccc(NS(=O)(=O)c3ccccc3C)cc2OC[C@@H](C)N(S(C)(=O)=O)C[C@@H]1C	/	/	/	0	/	/
COc1ccc(C(=O)OCC(=O)c2c[nH]c3ccccc23)cc1OC	-2	3	11	52*	0	2
Cc1noc(C)c1S(=O)(=O)Nc1ccc2c(c1)C(=O)N([C@H](C)CO)C[C@@H](C)[C@@H](CN(C)CC1CC1)O2	/	/	/	2	/	/
O=C(c1cc2cc(F)ccc2[nH]1)N(Cc1cccnc1)CC1CCCN(C2CCCCC2)C1 (stereo not given)	2	3	-2	-1	0	1
O=C(Nc1nnc(C2CCCCC2)s1)c1cccs1	2	0	58*	51*	0	7
Cc1ccc(C(=O)Nc2cccc(-c3ccc(N4CCOCC4)nn3)c2)cc1	4.5*	2	36*	52*	0	5
CC(C)(C)C(=O)O/N=C(\N)COc1cccc(Cl)c1	0	2	11	81*	-1	5
C[C@H](NC(=O)[C@@H]1N[C@@H]2c3ccc(-c4ccc(C(=O)N(C)C)cc4)c(=O)n3C[C@@H]2[C@H]1CO)c1ccccc1	/	/	/	7	/	/
CN(C)/N=C/c1c(O)ccc2ccccc12	0	0	/	/	-1	-2
Cc1ccc(SCc2cc(=O)[nH]c(Nc3nc(C)c4ccccc4n3)n2)cc1	0	6.1*	-11	/	0	-1
Clc1ccc(Nc2nc3cccnc3s2)cc1	1	4	-2	/	0	11*
C=CCn1c(-c2cc(-c3ccccc3)sc2N)n[nH]c1=S	0	0	41*	/	-1	0
C[C@@H]1CN([C@H](C)CO)C(=O)c2cccc(NS(=O)(=O)c3ccc(F)cc3)c2O[C@@H]1CN(C)Cc1ccc(C(=O)O)cc1	/	/	/	-5	/	/
Cc1cccc(Nc2n[nH]c(=S)s2)c1C	0	2	1	/	-1	0
CN(C)c1ccc(C(=O)/C=C/c2ccco2)cc1	2	6	/	/	0.9*	13*
Cc1cc(/C=C2\C(=N)N3N=C(CC(=O)N4CCOCC4)SC3=NC2=O)c(C)n1Cc1ccccc1	0	-1	-1	/	-1	2
CCCC(=O)NC(C)c1nc2ccccc2[nH]1 (stereo not given)	0	-1	0	5	-1	-4
C[C@H](CO)N1C[C@H](C)[C@@H](CN(C)C(=O)Nc2ccc(F)cc2)Oc2ccc(NC(=O)C3CC3)cc2CC1=O	/	/	/	-5	/	/
Cc1cccc2c1-c1sc(C(=O)Nc3cccnc3)cc1CO2	-1	2	-1	50*	0	3
CCOC(=O)C1=NN(c2ccc(Cl)cc2)C(=O)C1	2	4	65*	/	-1	10
O=C(Cc1ccccc1)Nc1ccc(C(=O)Nc2ccc(O)cc2)cc1	0	-1	2	/	-1	-2
C/C(=N\NC(=O)c1cc(C(C)C)[nH]n1)c1ccncc1	0	1	-1	24	-1	-1
O=c1c2ccccc2oc2ccc(-c3ccc4[nH]ccc4c3)cc12	5.0*	5	-3	34	0	11*
CCCSc1nnc2nc3c(nn12)c1ccccc1n3C	-1	2	-2	-5	0	-3
SMILES	DAX1 StAR inh	hcDAF12 agonist	Wnt bcat act	esBAF inh	ssDAF-12 act	hgDAF-12 ag
Cc1noc(C)c1S(=O)(=O)Nc1ccc2c(c1)C(=O)N([C@H](C)CO)C[C@@H](C)[C@@H](CN(C)S(=O)(=O)c1ccccc1)O2	/	/	/	-4	/	/
CNC[C@H]1Oc2ccc(NS(C)(=O)=O)cc2CC(=O)N([C@@H](C)CO)C[C@H]1C	/	/	/	-1	/	/
Cc1noc(C)c1S(=O)(=O)Nc1cccc2c1O[C@H](CN(C)C(=O)Nc1cccc3ccccc13)[C@H](C)CN([C@@H](C)CO)C2=O	/	/	/	-1	/	/
CN(C(=O)COc1cc(C(F)(F)F)nn1C)c1ccccc1	0	-1	-2	/	-2	1
CN(C)C(=O)c1ccc(-c2cc(C(F)(F)F)nn2C)s1	1	1	33*	/	-1	3
O=C(Nc1nnc(SCC(=O)N2CCCc3ccccc32)s1)c1cccc2ccccc12	1	-2	/	/	-1	5
Cc1c(C(=O)NCc2ccccn2)oc2ccc(Br)cc12	2	1	12	54*	0	8
CN1CCN(S(=O)(=O)c2ccc(NN)nc2)CC1	0	-1	57*	-7	-1	0
COc1ccc(C(=O)Nc2cccc(-c3ccc(N4CCOCC4)nn3)c2)cc1	2	1	19	45*	0	10
C[C@@H](O)C#Cc1cnc2c(c1)C(=O)N([C@@H](C)CO)C[C@H](C)[C@H](CN(C)CC1CC1)O2	/	/	/	1	/	/
C[C@@H]1CN([C@@H](C)CO)S(=O)(=O)c2ccc(C3=CCCC3)cc2O[C@H]1CN(C)CC1CCCC1	/	/	/	-5	/	/
Cc1cc(NC(=O)c2ccco2)ncc1NC(=O)Cc1ccccc1	0	3	/	45*	0	3
COc1ccc(-c2ccc3n(c2=O)C[C@H]2[C@H](CO)[C@@H](C(=O)N(C)C)[C@@H]3N2C(=O)c2cnccn2)cc1	/	/	/	3	/	/
O=S(=O)(Nc1nc2ccccc2s1)c1cnc(Cl)c(Br)c1	1	5	1	-3	1.0*	0
CC(=O)Nc1cc(-c2cccc(F)c2)cn2c(-c3ccc(F)c(Cl)c3)cnc12	4.5*	0	-4	-5	-1	-2
C[C@H](CO)N1C[C@H](C)[C@H](CN(C)CC2CCOCC2)Oc2cc(Br)ccc2S1(=O)=O	/	/	/	-4	/	/
N#CCSc1ccc(-c2nc3ccccc3[nH]2)cn1	3	2	34*	/	0	11*
